In ChEMBL document CHEMBL3988442, “University of Dundee, Small-Polar-MMV Screening Library” (2021):

biological target: T1, Aspartate--tRNA(Asp/Asn) ligase (Mycobacterium tuberculosis (strain ATCC 25618 / H37Rv)) (UniProt P9WFW3); test: Assay for Asp RNA synthetase-1 from Mycobacterium tuberculosis; assay type: functional; parameters: scale not given: in the data most compounds retested in dose-response had high values; settings: 30 µM
T1 sequence (whole entry): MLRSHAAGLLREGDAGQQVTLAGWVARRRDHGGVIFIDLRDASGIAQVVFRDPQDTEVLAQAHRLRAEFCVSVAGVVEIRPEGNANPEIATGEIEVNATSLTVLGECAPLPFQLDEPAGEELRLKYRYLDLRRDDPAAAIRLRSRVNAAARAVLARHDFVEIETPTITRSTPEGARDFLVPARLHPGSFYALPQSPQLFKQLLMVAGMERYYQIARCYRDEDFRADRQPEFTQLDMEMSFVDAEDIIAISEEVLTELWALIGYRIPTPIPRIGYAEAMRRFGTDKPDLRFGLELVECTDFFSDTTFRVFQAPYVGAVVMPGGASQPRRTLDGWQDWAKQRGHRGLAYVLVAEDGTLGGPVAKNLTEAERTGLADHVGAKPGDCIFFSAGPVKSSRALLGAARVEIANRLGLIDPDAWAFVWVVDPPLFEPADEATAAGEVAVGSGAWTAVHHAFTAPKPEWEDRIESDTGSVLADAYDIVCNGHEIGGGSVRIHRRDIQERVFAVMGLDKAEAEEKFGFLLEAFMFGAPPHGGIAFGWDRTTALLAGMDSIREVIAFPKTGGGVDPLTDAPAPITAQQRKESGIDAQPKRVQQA

SMILES | Percent Effect
c1cnn(CC2CN(CCc3ccncc3)CCO2)c1 (stereo not given) | 2.1%
Cn1cnc2c1CCN(Cc1noc(-c3ccccc3)n1)C2 | 3.96%
Cc1ccc(CNC2CCN(CCc3ccncc3)CC2)cc1C | -5.11%
Cc1cc(CN2CCN(CCOc3cccc(C#N)c3)CC2)no1 | 2.73%
CC(=O)NC(C)(C)C(=O)Nc1ncc(Cc2ccc(C)c(F)c2)s1 | -1.27%
CC1=Nc2c(c(=O)[nH]n2C(C)C)C(c2ccc(F)c(F)c2)S1 (stereo not given) | 1.86%
COc1ncccc1C(=O)N1CCN(C(=O)Cc2ccccn2)CC1 | 4.26%
O=C(c1cccs1)N1CCC2(C1)c1ccccc1S(=O)(=O)N2CC1CC1 (stereo not given) | -6.49%
Cc1nn(C)c(C)c1NC(=O)CN1CCc2c(nc(C3CC3)n2C)C1 | -0.703%
CC(O)CN(CC(=O)NC(=O)NCC(F)(F)F)c1ccccc1 (stereo not given) | -7.32%
Cc1cn2nc(N3CCCC3CC(C)(C)C)sc2n1 (stereo not given) | 1.06%
O=C(C1CCOCC1)N1CCC2(CC1)CC(Oc1ccccc1)CO2 (stereo not given) | -1.89%
Cc1cc(C2CCCN(C(=O)c3cnccn3)C2)ccn1 (stereo not given) | -0.521%
O=C(c1cnc(-c2cccs2)s1)N1CCCC(n2cccn2)C1 (stereo not given) | 2.29%
c1ncn(CC2CN(Cc3noc(C4CC4)n3)CCO2)n1 (stereo not given) | 0.367%
CN(Cc1ccc(F)cc1)C(=O)NCc1nnc2n1CCCCC2 | -5.74%
COc1ccc2c(c1)CC(NC(=O)NCc1cccs1)CO2 (stereo not given) | -4.82%
c1cc2n(n1)CC(CNCc1ccc(OC3CCCCC3)nc1)CN2 (stereo not given) | -3.37%
C[C@@H]1C(=O)NC[C@H]2CN(CCc3ccccc3)C[C@H]21 | 4.21%
CCS(=O)(=O)N1CCc2ccc(NC(=O)Nc3ccc(F)cc3F)cc21 | 1.65%

SMILES | Percent Effect
Cc1ccc(NC2CCN(C(=O)c3cc(C(N)=O)cs3)CC2)nn1 | 4.69%
COc1ccc(COCC(O)CNC(=O)c2cccnc2)cc1 (stereo not given) | -1.27%
c1cnnc(N2CCCC2CNc2ncnc3ccccc23)c1 (stereo not given) | 3.45%
OC(COCc1cccs1)CN1CCC(c2ccn[nH]2)CC1 (stereo not given) | 1.71%
CC(C)Oc1ncccc1CNC(=O)c1cc[nH]n1 | -1.4%
CCN1CCN(C2CCN(Cc3noc(C)n3)CC2)C1=O | -5.45%
COCC1c2nnn(CC3CC3)c2CCN1C(=O)c1ccnnc1 (stereo not given) | -4.7%
CC(=O)N1CCC2(CC1)CC[C@@]1(C(=O)N(C)C)CN(S(C)(=O)=O)C[C@@H]21 | -1.99%
COCc1ccccc1CNCc1c(C)nn(C)c1N(C)C | 0.533%
CCCn1ccc(C(=O)N2CCC(C)CC2)n1 | 3.36%
COCc1cccc(CNC(=O)CN2CCCC2c2noc(C)n2)c1 (stereo not given) | -0.723%
CC(=O)N1CCCC1c1nnc2n1CCCCC2 (stereo not given) | -0.915%
COC(=O)c1ccc(C(=O)NS(=O)(=O)c2cncc(Br)c2)cc1 | -0.323%
Cc1cc2c(cc1C)C(NCc1nnc3n1CCCCC3)CCCO2 (stereo not given) | 0.212%
O=C(NCCCn1cccn1)C1(c2ccc(F)cc2)CC1 | -8.14%
Cc1ccc(-c2cc(N)c(=O)n(CC(=O)NC3CCCCC3)n2)s1 | 1.95%
c1cnc(-c2nc(CN3CCC(c4ccn[nH]4)CC3)cs2)nc1 | -0.495%
COc1cc(N2C[C@@H]3COC[C@]3(COc3cccnc3)C2)ncn1 | -3.68%
CC(CN1CCN(C)CC1)NC(=O)c1cc(Cl)c2c(c1)OCO2 (stereo not given) | 3.29%
OC(COc1ccccc1)CN1CCc2c(ncn2C2CC2)C1 (stereo not given) | -7.92%
